FBPA Giardia inh: blocks Giardia fructose-bisphosphate aldolase activity; A8B2U2; purified Giardia FBPA; Potency, µM (highest dose often 59.6 µM), actives largely listed as inhibitors; 0.71% of 290,000 active; AID 2451; note: nearly all actives have a fitted effect of over 55% in size
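40 nM FBPA preincubated 10 min at RT with compound (up to 57.5 uM final), then substrate plus GAPDH/TPI/NAD/arsenate coupling and diaphorase/resazurin added. Fluorescence read after 20 min at RT, 525/598 nm.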
Shiga toxin inh: inhibitors of Shiga toxin in Vero cells; inhibition, % at 38.7 µM; 9.2% of 290,000 active; Vero cells, Shiga toxin protein synthesis inhibition reporter; AID 2315; in the data active = inhibition mostly above about 28%, no sharp cut-off; inactive = mostly below about 43%
Cycloheximide cs: counter-screen hit for Shiga toxin inhibitors, cycloheximide. 12% of 300,000 active. max response, %. cell reporter, cycloheximide protein synthesis inhibition counterscreen; in the data active = max response mostly above about 13%, no sharp cut-off; inactive = mostly below about 14%; note: read at 38.3 µM for the half of the compounds with a filed dose
LmPK inh: inhibitors of Leishmania mexicana pyruvate kinase; Q27686; purified LmPK, Kinase-Glo ATP luminescence, 1 h; Potency, µM (doses to about 57.5 µM), usual class: inhibitors; 0.37% of 290,000 active; AID 1721
Target sequence (Q27686 whole entry, looked up): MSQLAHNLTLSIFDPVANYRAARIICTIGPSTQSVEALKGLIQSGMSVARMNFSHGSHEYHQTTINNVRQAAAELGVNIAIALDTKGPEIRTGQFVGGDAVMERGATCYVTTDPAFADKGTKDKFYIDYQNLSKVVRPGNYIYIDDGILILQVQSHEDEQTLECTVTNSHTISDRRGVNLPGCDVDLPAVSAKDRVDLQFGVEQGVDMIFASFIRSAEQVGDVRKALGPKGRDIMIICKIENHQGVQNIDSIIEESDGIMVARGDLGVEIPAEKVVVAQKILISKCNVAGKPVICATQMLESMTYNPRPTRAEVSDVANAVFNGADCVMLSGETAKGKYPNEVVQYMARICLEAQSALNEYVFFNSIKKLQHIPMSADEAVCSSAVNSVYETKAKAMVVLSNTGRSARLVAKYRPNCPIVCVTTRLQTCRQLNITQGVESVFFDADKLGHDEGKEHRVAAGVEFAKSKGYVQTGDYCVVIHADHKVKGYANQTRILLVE
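Pyruvate kinase activity monitored as ATP production (luciferase luminescence). Conditions: 0.1 nM enzyme, 0.5 mM PEP, 0.1 mM ADP, 1 h, RT; normalized against uninhibited and no-enzyme wells.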
TbPYK inhibitor: T. brucei pyruvate kinase inhibition. Q57TT1. TbPYK enzyme, Kinase-Glo Plus ATP luminescence, 45 min. Potency, µM (doses to about 76.8 µM), hits mostly inhibitors. 0.12% of 410,000 active. AID 624173; note: nearly all actives have a fitted effect of over 50% in size
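TbPYK + substrate in 50 mM TEA pH 7.2, 100 mM KCl, 10 mM MgCl2, 0.05% BSA, 0.01% Tween-20; cpd pinned; ADP 130 uM final; 45 min RT; Kinase-Glo Plus 10 min; luminescence endpoint.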
RE007 growth inh: less growth of the S. pombe RE007 Vpr strain. Potency, µM (doses to about 92.2 µM), most hits filed as inhibitors. 0.21% of 360,000 active. S. pombe RE007 Vpr strain, BacTiter-Glo ATP luminescence, 24 h; active = well fitted falling curve with a large enough effect; inconclusive = small, poorly fitted or top-dose-only effect; inactive = no such curve, though single readings can be large or run the other way; note: nearly all actives have a fitted effect of over 50% in size
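Fission yeast RE007 carrying one integrated HIV-1 vpr copy, seeded at OD 0.01 in PMG+AL medium with 23 nL pinned compound. Grown 24 h at 30 degrees; viability read by BacTiter-Glo luminescence after 5 min.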
Hits are given with their value. Shown is part of a subset that was picked to be rich in hits. Unless noted, calls come from the whole dose curve; as a rule, active = well fitted curve in the direction sought with a large enough effect; inconclusive = small, poorly fitted or top-dose-only effect, or another doubt; inactive = no such curve, though single readings can be large; an effect the other way counts as inactive or inconclusive.

Results for O=C(CN(C(=O)Cn1nnc(-c2cccs2)n1)c1ccc2c(c1)OCCO2)NC1CCCCC1 ?
FBPA Giardia inh: inactive; Shiga toxin inh: 56.2; Cycloheximide cs: 32.1; LmPK inh: inactive; TbPYK inhibitor: inactive; RE007 growth inh: inactive

How did COc1cc(-c2noc(C)c2C(=O)NCCCN2CCOCC2)cc(OC)c1OC do in these assays?
TbPYK inhibitor: inactive; RE007 growth inh: inactive

What do the screens show for `CCN(CC)CCNC(=S)NC(=O)c1cn(-c2ccccc2)nc1-c1ccc(OC)cc1`?
FBPA Giardia inh: inactive; Shiga toxin inh: inactive; Cycloheximide cs: inactive; LmPK inh: inactive; TbPYK inhibitor: inactive; RE007 growth inh: inactive

Results for O=C(COc1cccnc1[N+](=O)[O-])Nc1ccc2c(c1)CCC2 ?
FBPA Giardia inh: inactive; Shiga toxin inh: inactive; Cycloheximide cs: 20; LmPK inh: inactive; TbPYK inhibitor: inactive; RE007 growth inh: inactive

How did COc1ccc2[nH]c3c(=O)n(N)c(C)nc3c2c1 do in these assays?
FBPA Giardia inh: inactive; Shiga toxin inh: inactive; Cycloheximide cs: inactive; LmPK inh: inactive; TbPYK inhibitor: inactive; RE007 growth inh: inactive

How did CCC(=O)N1CCc2cc(S(=O)(=O)CCC(=O)Nc3cc(Cl)ccc3OC)ccc21 do in these assays?
TbPYK inhibitor: inactive

How did COc1ccc2[nH]c3c(NCCCOC(C)C)ncnc3c2c1 do in these assays?
FBPA Giardia inh: inactive; Shiga toxin inh: inactive; Cycloheximide cs: 44; LmPK inh: inconclusive; TbPYK inhibitor: inconclusive; RE007 growth inh: inactive

How did CCS(=O)(=O)N1CCN(S(=O)(=O)c2ccc(Cl)s2)CC1 do in these assays?
Shiga toxin inh: inactive; Cycloheximide cs: inactive; LmPK inh: inactive; TbPYK inhibitor: inactive; RE007 growth inh: inactive

What do the screens show for `Clc1cccc(NCc2cn3cccnc3n2)c1`?
FBPA Giardia inh: inactive; Shiga toxin inh: inactive; Cycloheximide cs: 27; LmPK inh: inactive; TbPYK inhibitor: inactive; RE007 growth inh: inactive

What do the screens show for `COc1cccc(C(=O)Nc2nnc(-c3ccc(F)cc3)o2)c1`?
FBPA Giardia inh: inconclusive; Shiga toxin inh: inactive; Cycloheximide cs: inactive; LmPK inh: inactive; TbPYK inhibitor: inactive; RE007 growth inh: inactive

How did Cc1[nH][nH]c(=O)c1N=Nc1ccc(Br)c(Cl)c1 do in these assays?
TbPYK inhibitor: inactive; RE007 growth inh: inactive

What do the screens show for `CN[C@H]1C[C@@H](N)[C@H](O)[C@@H](O[C@@H]2O[C@H](CO)[C@H](O)[C@@H]3O[C@]4(O[C@@H]23)O[C@H]([C@@H](N)CO)[C@H](O)[C@@H](O)[C@H]4O)[C@@H]1O`?
TbPYK inhibitor: inactive

What do the screens show for `CCOC(=O)c1c(C)nc(C)c(C(=O)OCC)c1-c1ccccc1`?
FBPA Giardia inh: inactive; Shiga toxin inh: inactive; Cycloheximide cs: inactive; LmPK inh: inactive; TbPYK inhibitor: inactive; RE007 growth inh: inactive

What do the screens show for `CC(=O)Nc1cccc(C)c1`?
TbPYK inhibitor: inactive; RE007 growth inh: inactive

What do the screens show for `COc1cccc(C(=O)NC(=O)Nc2cc(C)[nH]n2)c1`?
FBPA Giardia inh: inactive; Shiga toxin inh: 84.2; Cycloheximide cs: 38.7; LmPK inh: inactive; TbPYK inhibitor: inactive; RE007 growth inh: inactive

What do the screens show for `Cc1cc(C)cc(C(=O)Nn2cnnc2)c1`?
FBPA Giardia inh: inactive; Shiga toxin inh: inactive; Cycloheximide cs: inactive; LmPK inh: inactive; TbPYK inhibitor: inactive; RE007 growth inh: inactive

Results for CCOc1ccc(N2C(=O)CC(N3CCN(C(=O)CN4CCCC4)CC3)C2=O)cc1 (centres undefined) ?
FBPA Giardia inh: inactive; Shiga toxin inh: inactive; Cycloheximide cs: inactive; LmPK inh: inactive; TbPYK inhibitor: inactive; RE007 growth inh: inactive

Results for Cc1cc(NC(=O)COC(=O)c2ccccc2Cl)no1 ?
TbPYK inhibitor: inactive; RE007 growth inh: inactive

Results for CCOC(=O)c1nn(-c2ccc(F)cc2)c(=O)c2c(N)scc12 ?
FBPA Giardia inh: inactive; Shiga toxin inh: inactive; Cycloheximide cs: 19; LmPK inh: inactive; TbPYK inhibitor: inactive; RE007 growth inh: inactive

Results for COc1ccc2[nH]c3ccccc3c2c1 ?
FBPA Giardia inh: inactive; Shiga toxin inh: inactive; Cycloheximide cs: 32; LmPK inh: inactive; TbPYK inhibitor: inactive; RE007 growth inh: inactive

Results for Cc1ccc(-c2cc3c(n2-c2ccc(C(=O)O)cc2)CCCC3=O)cc1 ?
FBPA Giardia inh: inactive; Shiga toxin inh: 64; Cycloheximide cs: 19; LmPK inh: inactive; TbPYK inhibitor: inactive; RE007 growth inh: inactive

High-throughput results from PubChem BioAssay.
